The values below come from PubChem BioAssay AID504447 (The Scripps Research Institute Molecular Screening Center, 2011).

Entries with a potency or affinity are not part of this list. Calls of active or inactive are those of the source. How the calls were made is not given here.

This assay has as its target Peroxisome proliferator-activated receptor gamma (Homo sapiens) (UniProt P37231). Nature of the assay: PPARg transcriptional activation, reporter cells – cell-based, luminescence, assay provider, dose response (AID 504447).

Chain of Peroxisome proliferator-activated receptor gamma (Homo sapiens) (P37231 whole entry, looked up): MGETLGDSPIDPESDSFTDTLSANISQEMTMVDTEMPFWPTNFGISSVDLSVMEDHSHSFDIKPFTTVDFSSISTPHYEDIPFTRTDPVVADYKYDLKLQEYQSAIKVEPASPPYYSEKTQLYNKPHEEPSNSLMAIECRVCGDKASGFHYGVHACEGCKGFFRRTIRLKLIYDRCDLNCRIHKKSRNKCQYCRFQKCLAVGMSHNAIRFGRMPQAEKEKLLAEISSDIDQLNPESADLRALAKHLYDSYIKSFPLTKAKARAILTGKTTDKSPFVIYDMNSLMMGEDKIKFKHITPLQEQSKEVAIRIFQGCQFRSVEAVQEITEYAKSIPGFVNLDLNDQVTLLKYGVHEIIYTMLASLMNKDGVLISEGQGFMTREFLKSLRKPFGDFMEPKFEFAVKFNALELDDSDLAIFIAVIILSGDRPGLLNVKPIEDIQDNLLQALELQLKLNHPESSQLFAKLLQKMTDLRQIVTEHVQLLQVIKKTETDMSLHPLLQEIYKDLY

For the molecule `O=C(CNC(=O)c1nc[nH]c1C(=O)N1CCc2ccccc2C1)OCc1ccccc1`, the result was inactive.
The result for `COCCn1cnc2c1c(=O)n(Cc1cc(C(C)=O)ccc1OC)c(=O)n2Cc1ccccc1` reads “inactive”; that for `COc1ccc(CN(Cc2ccccn2)C(=O)CN2C(=O)C(C)Oc3ccccc32)cc1` (stereo not drawn), “inactive”.
The result for `CCOc1cccc(/C(O)=C2/C(=O)C(=O)N(Cc3ccco3)C2c2ccncc2)c1` (stereo not drawn) reads “inactive”.
The result for `CC(Oc1ccc2c(c1)oc(=O)c1ccccc12)C(=O)NC(Cc1c[nH]c2ccc(O)cc12)C(=O)O` (stereo not drawn) reads “inactive”; that for `O=C1CC(N2CCN(Cc3ccc4c(c3)OCO4)CC2)C(=O)N1Cc1ccc(N2CCCC2=O)cc1` (stereo not drawn), “inactive”.
Take `COc1cc(C2/C(=C(/O)c3ccc(F)cc3)C(=O)C(=O)N2CCCC(=O)O)ccc1O` (stereo not drawn): the outcome was inactive.
With `O=C(CSc1nc(=O)n(CCCN2CCOCC2)c2c1CCC2)Nc1cccc(F)c1`, the outcome was inactive.
